Holding throughout (experiment): NCI-60 one-dose screen, 48 h (100 = growth as untreated, 0 = no growth, -100 = all killed)
Holding throughout (settings): 10 µM unless noted

For assay [1], the system named is HCT-15 colon.
Assay [2] relates to HT29 colon.
Assay [3] deals with SNB-75 CNS.
For assay [4], the system named is SNB-19 CNS.
Assay [5] concerns U251 CNS.
Assay [6] relates to PC-3 prostate.
The subject of assay [7] is SK-MEL-5 melanoma.
Assay [8] relates to UACC-62 melanoma.
The subject of assay [9] is LOX IMVI melanoma.
Assay [10] concerns SK-MEL-28 melanoma.
The test system of assay [11] is SK-MEL-2 melanoma.
Assay [12] has as its system EKVX NSCLC.
The subject of assay [13] is SN12C renal.
Assay [14] deals with UO-31 renal.
In assay [15] the test system is TK-10 renal.
Assay [16] relates to ACHN renal.
Assay [17] has as its system A498 renal.
Assay [18] has as its system CCRF-CEM leukemia.
The test system of assay [19] is MOLT-4 leukemia.
Assay [20] concerns SR leukemia.

Molecules are shown by their SMILES. This is part of a sample that, as a whole, favours compounds with a hit. Of some 83,000 tested, about 20% had one in any assay.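 For each line, cells grew in 96-well plates with the test compound present at a single concentration for 48 hours.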 A number with no mark means an inactive call. Activity calls are given as the source filed them. How the source made its calls: active means growth percent below 10; inactive means the rest.

The text below walks through data of PubChem BioAssay (NCI).

Regarding `COCCOCCOCc1n(Cc2ccc3ccccc3c2)c2ccccc2[n+]1Cc1ccc2ccccc2c1`, the growth in [1] was 88.4%; in [2], -5.47% (active); in assay [3], -4.1% (active); in assay [4], 23%; in assay [5], 12.4%; in assay [6] it was 5.49% (active). Moreover, the growth in assay [7] is -91.9% (active); in assay [8], -29.6% (active); in [9] it was -26.6% (active); in [10], 16.8%; in assay [11], -18.8% (active); in assay [12], 47.4%. Moreover, the growth was 11.7% in [13]; 81.9% in [14]; 3.33% (active) in [15]; 93.9% in assay [16]; 12% in assay [17]; 12% in [18]. The growth in assay [19] is 4% (active); in assay [20], -39.5% (active).

In the case of `C=CCn1c(CN2CCN(c3cc4c(cc3F)c(=O)c(C(=O)O)cn4C3CC3)CC2)n[nH]c1=S`, the growth in [1] was 103%; in [2], 90.5%; in [3], 99.8%; in assay [4], 107%; in assay [5], 103%; in [6], 101%. The growth is 106% in assay [7]; 99.9% in assay [8]; 81.8% in assay [9]; 97.2% in assay [10]; 104% in assay [11]; 101% in assay [12]. Moreover, the growth was 104% in assay [13]; 83.7% in assay [14]; 88.9% in assay [15]; 102% in assay [16]; 98.2% in [17]; 90.1% in [18]. Further, the growth is 94.2% in assay [19] and 99.1% in assay [20].

Regarding `C=C1C(=O)O[C@H]2[C@H]1CC/C(COC(=O)Nc1nc3ccccc3[nH]1)=C\CC[C@@]1(C)O[C@@H]21`, the growth in assay [1] is 25.3%; in [2] it was 42.2%; in [3] it was 75.7%; in assay [4], 91.1%; in [5], 90.2%; in assay [6], 67.5%. Besides, the growth is 83.7% in assay [7]; 53.9% in assay [8]; 69.6% in [9]; 61.4% in assay [10]; 68.1% in assay [11]; 58.7% in assay [12]. The growth in [13] is 67.4%; in assay [14], 43.1%; in [15], 46.3%; in assay [16] it was 32.5%; in assay [17] it was 102%; in assay [18], 6.53% (active). The growth in assay [19] is 45.9%; in assay [20], 16.2%.

Regarding `COC(=O)c1ccc2c(c1)NC(=O)[C@@H]1CCCN21`, the growth in [1] is 96.6%; in [2] it was 98.5%; in [3], 83.1%; in assay [4], 94.2%; in assay [5] it was 102%; in [6], 100%. Besides, the growth in [7] is 96.8%; in [8], 94.6%; in assay [9] it was 88.5%; in [10], 106%; in [11] it was 95%; in assay [12], 94.1%. For the same compound, the growth is 101% in assay [13]; 88.1% in assay [14]; 127% in [15]; 103% in assay [16]; 90.4% in assay [17]; 99.5% in assay [18]. For the same compound, the growth is 84.1% in assay [19] and 81.5% in assay [20].

On to `O=[N+]([O-])c1ccc(N=Nc2c(O)c(N=Nc3cc([N+](=O)[O-])cc([N+](=O)[O-])c3O)cc(N=Nc3cc(S(=O)(=O)O)cc4cc(S(=O)(=O)O)cc(O)c34)c2O)cc1`, for which the growth in assay [1] was 101%; in assay [2], 99.1%; in [3], 91.1%; in assay [4], 105%; in [5] it was 105%; in [6], 86.7%. The growth in assay [7] is 108%; in assay [8], 95.5%; in assay [9], 90.1%; in assay [10] it was 99%; in assay [11], 100%; in assay [12], 102%. The growth was 101% in assay [13]; 83.2% in [14]; 98.6% in assay [15]; 101% in [16]; 107% in assay [17]; 97.2% in assay [18]. The growth in assay [19] was 86.7%; in assay [20] it was 86.1%.

On to `OCCNc1nc(NCCO)nc(Nc2ccc(C3=NN(c4cc(Cl)cc(Cl)c4)C(c4ccc(C(F)(F)F)cc4)C3)cc2)n1` (stereo not given), for which the growth in assay [1] is 17.5%; in assay [2], 10.5%; in assay [3], -1.68% (active); in assay [4], 44.4%; in assay [5], 19.3%; in [6], 19.2%. Also, the growth in assay [7] is 52.7%; in assay [8], 47.1%; in assay [9], -48.5% (active); in [10] it was 44.8%; in assay [11], 45.9%; in [12], 49.4%. Further, the growth in assay [13] was 59.6%; in assay [14] it was 42.2%; in assay [15], 33.1%; in assay [16], 29.6%; in assay [17], 67.7%; in assay [18], -6.5% (active). Further, the results for the growth in assay [19] and in assay [20] were 7.9% (active) and 4.83% (active), respectively.

In the case of `CCCn1c2cc(OCc3cn(-c4ccc(Br)cc4)nn3)ccc2c2ccnc(C)c21`, the growth in assay [1] is 73.5%; in assay [2], 57.9%; in assay [3] it was -1.81% (active); in assay [4], 53.8%; in assay [5], 33.8%; in [6], 74.5%. Besides, the growth was 76.8% in assay [7]; 38.8% in assay [8]; 72.7% in assay [9]; 80.3% in assay [10]; 70.6% in [11]; 82.7% in [12]. Moreover, the growth in assay [13] was 17.5%; in [14], 23.4%; in assay [15], 85.9%; in [16], 17.4%; in assay [17], 77.8%; in [18], 13.1%. In addition, the growth in assay [19] was 45.6%; in assay [20], -15.2% (active).
